Test results as given in PubChem BioAssay (NCATS).
“And” between values parts separate entries of the source, which are not always exact repeats. Equal values may be shown once. Results filed as inconclusive are left out. The source made the active and inactive calls. Unless noted, the call rests on the fitted dose curve; in most records, active means well fitted curve in the direction sought with a large enough effect; inconclusive means small, poorly fitted or top-dose-only effect, or another doubt; inactive means no such curve, though single readings can be large; an effect the other way counts as inactive or inconclusive.

Tests used:
[1] = biological target: Alpha-galactosidase A (Homo sapiens) (UniProt P06280); assay: Counterscreen for Glucocerebrosidase Inhibitors: qHTS Assay for Human alpha-Galactosidase at pH 4.5 (AID 992); further: 0% is about no effect
Chain of Alpha-galactosidase A (Homo sapiens) (P06280 whole entry, looked up): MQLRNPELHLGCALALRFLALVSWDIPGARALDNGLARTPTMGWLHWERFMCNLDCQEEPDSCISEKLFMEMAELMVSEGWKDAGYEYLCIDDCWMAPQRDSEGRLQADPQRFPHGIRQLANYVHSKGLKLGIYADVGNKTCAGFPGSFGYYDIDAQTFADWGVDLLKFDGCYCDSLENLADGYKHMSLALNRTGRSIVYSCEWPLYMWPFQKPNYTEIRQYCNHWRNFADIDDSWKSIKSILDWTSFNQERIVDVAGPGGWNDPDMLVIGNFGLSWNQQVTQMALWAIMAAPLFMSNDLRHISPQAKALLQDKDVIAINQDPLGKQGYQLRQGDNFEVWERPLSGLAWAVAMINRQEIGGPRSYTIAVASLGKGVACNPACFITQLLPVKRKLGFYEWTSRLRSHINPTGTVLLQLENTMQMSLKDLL
How it was run: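 Concentration-response curves (0.7 nM to 77 uM final) were modeled with the Hill equation to give AC50. Reactions: 2 nM enzyme, 80 uM fluorogenic alpha-galactoside, pH 4.5 citric acid buffer, 20 min, room temperature.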

[2] = biological target: alpha-glucosidase (Oryza sativa, rice) (UniProt Q653V4); assay: Counterscreen for Glucocerebrosidase Inhibitors: qHTS Assay for Rice alpha-Glucosidase at pH 5.0 (AID 997);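 further: 0% = full activity with enzyme and -100% = basal without enzyme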
How it was run: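 Rice alpha-glucosidase (4 nM final) with 400 uM 4-methylumbelliferyl-alpha-D-glucopyranoside in citrate buffer pH 5.0, 20 min at room temperature, stopped at pH 10; fluorescence 365/440 nm, compounds 0.7 nM–77 uM, AC50 from Hill fits.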

[3] = qHTS Assay for Lipid Storage Modulators (AID 1519; calls by dose curve; on activity change, negative = inhibition: on the % scale 0 is the no-effect control and ±100 the full control effect); conditions: Drosophila S3 cells, BODIPY lipid droplet/cell ratio, laser cytometry, cells loaded with oleic acid
How it was run: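 Cells seeded at 5,000 per well were treated with compounds over a concentration series and loaded with oleic acid (400 uM, as added). Lipid droplet fluorescence (488 nm excitation, 500-530 nm channel) was read by laser-scanning cytometry and normalized to 20 uM Triacsin C.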

[4] = biological target: DNA repair nuclease/redox regulator APEX1 (Homo sapiens) (UniProt P27695); assay: qHTS Validation Assay for Inhibitors of the Human Apurinic/apyrimidinic Endonuclease 1 (APE1) (AID 1705;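 further: TAMRA fluorescence gain over two minutes as APE1 cuts a quenched THF abasic duplex; on the % scale 0 is the no-effect control and ±100 the full control effect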)
Chain of DNA repair nuclease/redox regulator APEX1 (Homo sapiens) (P27695 whole entry, looked up): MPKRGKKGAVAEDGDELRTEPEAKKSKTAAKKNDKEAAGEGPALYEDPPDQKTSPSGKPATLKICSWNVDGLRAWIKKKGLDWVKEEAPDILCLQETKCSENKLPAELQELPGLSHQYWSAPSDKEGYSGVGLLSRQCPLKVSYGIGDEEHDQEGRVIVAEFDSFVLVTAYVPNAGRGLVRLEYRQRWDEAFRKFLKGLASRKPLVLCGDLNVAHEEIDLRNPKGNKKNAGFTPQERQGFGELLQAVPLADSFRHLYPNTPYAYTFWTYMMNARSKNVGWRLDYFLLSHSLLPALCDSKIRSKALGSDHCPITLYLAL
How it was run: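 qHTS, 1536-well. APE1 + cpd 15 min RT → 50 nM TAMRA/BHQ-2 THF-abasic dsDNA substrate → kinetic fluorescence, 3 reads/60 s; delta(read3−read1) = reaction progress. No-enzyme buffer = negative control.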

[5] = Counterscreen for APE1 Inhibitors: Fluorescent Dye Displacement Validation Assay (AID 1707);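 further: plate controls were ThO with dsDNA and no compound for no effect and ThO without dsDNA for full effect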
How it was run: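 Assay buffer: Tris-HCl pH7.5 with 50mM NaCl, 2 mM MgCl2, 0.01% Tween-20. Dye 250 nM, duplex 50 nM final. Readout: decrease in ThO endpoint fluorescence, 480 nm excitation, 540 nm emission.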

[6] = biological target: Endonuclease 4 (Escherichia coli (strain K12)) (UniProt P0A6C1); assay: Counterscreen for APE1 Inhibitors: qHTS Validation Assay for Inhibitors of Endonuclease IV (AID 1708); further: on the % scale 0 is the no-effect control and ±100 the full control effect
How it was run: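 qHTS concentration-response format; LOPAC1280 tested under APE1-screen conditions. 2 nM enzyme, 15 min compound preincubation at RT, then 50 nM TAMRA/BHQ-2 abasic substrate; kinetic fluorescence read, three reads at 60 s intervals.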

[7] = qHTS for differential inhibitors of proliferation of Plasmodium falciparum line 7G8 (AID 1815);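 further: parasite growth measured after three days of incubation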; further: potency means the concentration at half of the fitted maximal effect;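 on activity change, negative = inhibition: plate controls were vehicle wells for no effect and reference inhibitor wells for full effect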
[8] = qHTS for differential inhibitors of proliferation of Plasmodium falciparum line GB4 (AID 1816); conditions: Potency: Plasmodium falciparum GB4 proliferation inhibition;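 further: parasite growth measured after 72 h incubation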; further: potency means the concentration at half of the fitted maximal effect;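 on activity change, negative = inhibition: 0% = vehicle DMSO and -100% = reference inhibitor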
[9] = qHTS for differential inhibitors of proliferation of Plasmodium falciparum line 3D7 (AID 1876); further: potency means the concentration at half of the fitted maximal effect
[10] = qHTS for differential inhibitors of proliferation of Plasmodium falciparum line D10 (AID 1877);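 further: parasites grown with compound for 72 h before DNA staining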; further: potency means the concentration at half of the fitted maximal effect;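 on activity change, negative = inhibition: plate controls were vehicle wells for no effect and reference inhibitor wells for full effect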
[11] = Cell Viability - LYMP2-014 (AID 983);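 further: plate controls were DMSO only for no effect and 92 µM tetraoctylammonium bromide for full effect; nearly all actives have a fitted effect of over 50% in size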
How it was run: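 Luminescent ATP signal (CellTiter-Glo, 30 min at room temperature) serves as the viability read-out after 24 hr compound exposure at 37 C. Cells were seeded at 2500 per well and settled 5 hr beforehand.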

[12] = Cell Viability - LYMP2-016 (AID 984);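 further: cells exposed to compound for 24 hours at 37 °C; on the % scale 0 is the no-effect control and ±100 the full control effect; nearly all actives have a fitted effect of over 55% in size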
How it was run: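 Cells were seeded at 2500 per well and rested 5 hr before a 24 hr compound exposure at 37 C. Viability was then gauged as cellular ATP by luciferase luminescence, with AC50 values fitted to the Hill equation.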

[13] = Cell Viability - LYMP2-018 (AID 985);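 further: plate controls were DMSO only for no effect and tetraoctylammonium bromide at 92 µM for full effect; nearly all actives have a fitted effect of over 50% in size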
How it was run: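 Luminescent ATP signal (CellTiter-Glo, read after 30 min at room temperature) reports viable cells after 24 hr compound treatment at 37 C. Concentration-response data were fitted to the standard Hill equation for AC50.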

[14] = Cell Viability - LYMP2-020 (AID 986);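 further: plate controls were DMSO only for no effect and tetraoctylammonium bromide at 92 µM for full effect; nearly all actives have a fitted effect of over 55% in size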
How it was run: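 Luminescent ATP signal (CellTiter-Glo, 30 min at room temperature) is the read-out after 24 h compound treatment of lymphoblastoid cells at 37 C. AC50 values come from Hill-equation fits across concentrations.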

[15] = Cell Viability - LYMP2-022 (AID 987);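 further: 0% = DMSO alone and full effect = tetraoctylammonium bromide at 92 µM; nearly all actives have a fitted effect of over 55% in size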
How it was run: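 qHTS: human lymphoblastoid cells 2500/well; 5 hr 37 C; cpd added; 24 hr 37 C; CellTiter-Glo, 30 min RT; luminescence. AC50 via Hill fit; tetraoctylammonium bromide positive ctrl.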

[16] = Cell Viability - LYMP2-024 (AID 988);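 further: plate controls were DMSO only for no effect and 92 µM tetraoctylammonium bromide for full effect; nearly all actives have a fitted effect of over 60% in size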
How it was run: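 Steps: seed 2500 cells/well, 5 hr 37 C; add compound, 24 hr 37 C; add CellTiter-Glo, 30 min room temperature; read luminescence. AC50 derived by Hill modelling of concentration-dependent ATP loss.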

[17] = Cell Viability - LYMP2-026 (AID 989); further: on the % scale 0 is the no-effect control and ±100 the full control effect; nearly all actives have a fitted effect of over 50% in size
How it was run: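 Luminescent ATP signal (CellTiter-Glo, 30 min room temperature) measures viable lymphoblastoid cells after 24 hr compound treatment at 37 C. Decreased ATP reflects acute toxicity; AC50 values come from Hill-equation modeling.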

[18] = Cell Viability - LYMP1-002 - Assay at 24 hr (AID 993); further: on the % scale 0 is the no-effect control and ±100 the full control effect
How it was run: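 Cells plated 2500/well, 5 hr 37 C; compounds added, 24 hr 37 C; CellTiter-Glo added, 30 min RT; luminescence read. Tetraoctylammonium bromide positive control. Hill-equation AC50.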

[19] = Cell Viability - LYMP1-002 - Assay at 40 hr (AID 994);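 further: 0% = DMSO only and full inhibition = 92 µM tetraoctylammonium bromide; nearly all actives have a fitted effect of over 60% in size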
How it was run: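 Luminescent ATP signal served as the viability readout, with decreases taken as toxicity. Cells were treated with compounds across a concentration range for 40 hours at 37 C, and AC50 values came from standard Hill modeling.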

[20] = measured here: cell count channel max response
[21] = measured here: lipid channel max response

Nc1cc(=O)[nH]c(N)n1
-1.88%: max response [3, 21]
inactive: outcome [1] | outcome [2] | activity change, negative = inhibition ([3]; at 57.5 µM (top of the series)) 1.9% | Potency [4] | Potency [5] | Potency [6] | Potency [7] | Potency [8] | Potency [9] | Potency [10]
-3.41%: max response [3, 20]

CN(C)CCCN1c2ccccc2CCc2ccccc21
inactive: outcome [1] | outcome [2] | activity change, negative = inhibition ([3]; at 25.7 µM (top of the series)) -3.67% | activity change, negative = inhibition ([3]; at 57.5 µM (top of the series)) -1.66% and 1.56% | Potency [4] | Potency [5]
-3.16% and 7.78% and 14.5%: max response [3, 20]
-7.45% and 10.3% and 14.3%: max response [3, 21]

CC(C)NC[C@H](O)c1ccc(O)c(O)c1
-17.7% and 2.86% and 19.2%: max response [3, 21]
inactive: outcome [1] | outcome [2] | activity change, negative = inhibition ([3]; at 25.7 µM (top of the series)) -3.67% | activity change, negative = inhibition ([3]; at 57.5 µM (top of the series)) 0.654% and 2.27% | Potency [4] | Potency [5] | Potency [6] | Potency [7] | Potency [8] | Potency [9]
-12.5% and 0.715% and 18.4%: max response [3, 20]

CNCCCC1c2ccccc2C=Cc2ccccc21
-15.9%: max response [3, 21]
inactive: outcome [1] | outcome [2] | activity change, negative = inhibition ([3]; at 25.7 µM (top of the series)) -5.19% | activity change, negative = inhibition ([3]; at 57.5 µM (top of the series)) 0.497% | Potency [4] | Potency [5]
-11.5% and -13.6%: max response [3, 20]
active: Potency [7] 5.62 µM | Potency [8] 10 µM | Potency [9] 10 µM | Potency [10] 14.1 µM

Cn1cc[nH]c1=S
inactive: activity change, negative = inhibition ([3]; at 25.7 µM (top of the series)) -0.635% | activity change, negative = inhibition ([3]; at 57.5 µM (top of the series)) 4.03%
-10.4% and 8.98%: max response [3, 20]
-9.93% and 13%: max response [3, 21]

Cc1cc(CC(=O)O)n(C)c1C(=O)c1ccc(Cl)cc1
-0.357% and 17.9%: max response [3, 20]
inactive: outcome [11] | Potency [12] | Potency [13] | Potency [14] | Potency [15] | outcome [16] | Potency [17] | Potency [18] | Potency [19] | activity change, negative = inhibition ([3]; at 25.7 µM (top of the series)) -0.167% | activity change, negative = inhibition ([3]; at 57.5 µM (top of the series)) 7.69%
0.164% and 28.7%: max response [3, 21]

C[C@H](N)[C@H](O)c1cccc(O)c1
15.1%: max response [3, 20]
15%: max response [3, 21]
inactive: activity change, negative = inhibition ([3]; at 25.7 µM (top of the series)) -0.37%

CN(C)CCN(Cc1ccccc1)c1ccccn1
inactive: activity change, negative = inhibition ([3]; at 57.5 µM (top of the series)) 1.48%
16.2%: max response [3, 21]
12.3%: max response [3, 20]

Nc1ccc(S(=O)(=O)NC(=O)c2ccccc2)cc1
-13.2% and 26.2%: max response [3, 21]
-14.6% and 20.6%: max response [3, 20]
inactive: activity change, negative = inhibition ([3]; at 25.7 µM (top of the series)) 2.01% | activity change, negative = inhibition ([3]; at 57.5 µM (top of the series)) 8.83%

CCCCN1CCCC[C@H]1C(=O)Nc1c(C)cccc1C
9.64%: max response [3, 21]
inactive: activity change, negative = inhibition ([3]; at 25.7 µM (top of the series)) -1.47%
8.59%: max response [3, 20]

CN(C)CCC=C1c2ccccc2CCc2ccccc21
inactive: outcome [1] | Potency [18] | outcome [2] | activity change, negative = inhibition ([3]; at 25.7 µM (top of the series)) -5.26% | activity change, negative = inhibition ([3]; at 57.5 µM (top of the series)) -0.124% and 0.255% | Potency [4] | Potency [5]
-13.5% and 9.92% and -13.3%: max response [3, 20]
-18.6% and 12.5% and -14.8%: max response [3, 21]

C[C@](N)(Cc1ccc(O)cc1)C(=O)O
inactive: activity change, negative = inhibition ([3]; at 57.5 µM (top of the series)) 2.05% | Potency [4] | Potency [5] | Potency [6] | Potency [7] | Potency [8] | Potency [9] | Potency [10]
7.9%: max response [3, 20]
13.3%: max response [3, 21]

CCCCN(CCCC)CCCOC(=O)c1ccc(N)cc1
-6.51% and -0.907%: max response [3, 20]
inactive: activity change, negative = inhibition ([3]; at 25.7 µM (top of the series)) -3.3% | activity change, negative = inhibition ([3]; at 57.5 µM (top of the series)) 6.89%
-7.52% and 11.8%: max response [3, 21]

CN(C)CC[C@@H](c1ccc(Cl)cc1)c1ccccn1
active: Potency [7] 2.51 µM
35.1%: max response [3, 20]
34.2%: max response [3, 21]
inactive: activity change, negative = inhibition ([3]; at 57.5 µM (top of the series)) -0.0513% | Potency [4] | Potency [5] | Potency [6] | Potency [9] | Potency [10]

COc1ccccc1O
inactive: outcome [11] | Potency [12] | Potency [13] | Potency [14] | Potency [15] | outcome [16] | Potency [17] | Potency [18] | Potency [19]

NC1CCN(c2cccc(Cl)n2)CC1
inactive: outcome [1] | outcome [2] | activity change, negative = inhibition ([3]; at 57.5 µM (top of the series)) 5.71% and 0.974% | Potency [4] | Potency [5] | Potency [6] | Potency [7] | Potency [9] | Potency [10]
-10.9% and 36.3%: max response [3, 21]
active: Potency [8] 12.6 µM
-16.7% and 37.1%: max response [3, 20]

CC1(C)[C@@H]2CC[C@@]1(C)C(=O)C2
-8.09%: max response [3, 20]
-6.29%: max response [3, 21]
inactive: outcome [11] | Potency [12] | Potency [13] | Potency [14] | Potency [15] | outcome [16] | Potency [17] | Potency [18] | Potency [19] | activity change, negative = inhibition ([3]; at 57.5 µM (top of the series)) 1.5%

CC(=O)OCC(=O)[C@@]1(O)CC[C@H]2[C@@H]3CCC4=CC(=O)CC[C@]4(C)[C@H]3C(=O)C[C@@]21C
inactive: outcome [1] | outcome [2] | Potency [4] | Potency [5] | Potency [6] | Potency [7] | Potency [8] | Potency [9] | Potency [10]

CC1=C(CC(=O)O)c2cc(F)ccc2/C1=C\c1ccc(S(C)=O)cc1 (configuration not stated)
inactive: outcome [2] | activity change, negative = inhibition ([3]; at 25.7 µM (top of the series)) -0.955% | Potency [4] | Potency [5] | Potency [6] | Potency [7] | Potency [8] | Potency [9] | Potency [10]
-8.73%: max response [3, 20]
-7.15%: max response [3, 21]

CCCCOC(=O)c1ccc(O)cc1
inactive: outcome [11] | Potency [12] | Potency [13] | Potency [14] | Potency [15] | outcome [16] | Potency [17] | Potency [18] | Potency [19] | activity change, negative = inhibition ([3]; at 25.7 µM (top of the series)) -2.55%
-1.21%: max response [3, 20]
-4.1%: max response [3, 21]

CC12CCC(CC1)C(C)(C)O2
inactive: outcome [11] | Potency [12] | Potency [13] | Potency [14] | Potency [15] | outcome [16] | Potency [17] | Potency [18] | Potency [19] | activity change, negative = inhibition ([3]; at 57.5 µM (top of the series)) 2.95%
-2.37%: max response [3, 21]
-6.11%: max response [3, 20]

NC(=O)c1ncn([C@@H]2O[C@H](CO)[C@@H](O)[C@H]2O)n1
inactive: Potency [12] | Potency [13] | Potency [14] | Potency [15] | outcome [16] | Potency [17] | outcome [1] | Potency [18] | Potency [19] | outcome [2] | Potency [4] | Potency [5] | Potency [6] | Potency [10]
